Data on 44 compounds can be found in article PMC4336329 (PLoS ONE, 2015).

Out of some 310,000 compounds screened, about 14,000 (4.5%) showed an effect of 50% or more. The effect is printed as a negative number. Shown is part of a subset that was picked to be rich in strong results.
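Note: peak tail current of the secondary pulse compared with the same well before compound.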

Sequence of human ether-à-go-go-related gene (hERG) potassium channel (Q12809 whole entry, looked up): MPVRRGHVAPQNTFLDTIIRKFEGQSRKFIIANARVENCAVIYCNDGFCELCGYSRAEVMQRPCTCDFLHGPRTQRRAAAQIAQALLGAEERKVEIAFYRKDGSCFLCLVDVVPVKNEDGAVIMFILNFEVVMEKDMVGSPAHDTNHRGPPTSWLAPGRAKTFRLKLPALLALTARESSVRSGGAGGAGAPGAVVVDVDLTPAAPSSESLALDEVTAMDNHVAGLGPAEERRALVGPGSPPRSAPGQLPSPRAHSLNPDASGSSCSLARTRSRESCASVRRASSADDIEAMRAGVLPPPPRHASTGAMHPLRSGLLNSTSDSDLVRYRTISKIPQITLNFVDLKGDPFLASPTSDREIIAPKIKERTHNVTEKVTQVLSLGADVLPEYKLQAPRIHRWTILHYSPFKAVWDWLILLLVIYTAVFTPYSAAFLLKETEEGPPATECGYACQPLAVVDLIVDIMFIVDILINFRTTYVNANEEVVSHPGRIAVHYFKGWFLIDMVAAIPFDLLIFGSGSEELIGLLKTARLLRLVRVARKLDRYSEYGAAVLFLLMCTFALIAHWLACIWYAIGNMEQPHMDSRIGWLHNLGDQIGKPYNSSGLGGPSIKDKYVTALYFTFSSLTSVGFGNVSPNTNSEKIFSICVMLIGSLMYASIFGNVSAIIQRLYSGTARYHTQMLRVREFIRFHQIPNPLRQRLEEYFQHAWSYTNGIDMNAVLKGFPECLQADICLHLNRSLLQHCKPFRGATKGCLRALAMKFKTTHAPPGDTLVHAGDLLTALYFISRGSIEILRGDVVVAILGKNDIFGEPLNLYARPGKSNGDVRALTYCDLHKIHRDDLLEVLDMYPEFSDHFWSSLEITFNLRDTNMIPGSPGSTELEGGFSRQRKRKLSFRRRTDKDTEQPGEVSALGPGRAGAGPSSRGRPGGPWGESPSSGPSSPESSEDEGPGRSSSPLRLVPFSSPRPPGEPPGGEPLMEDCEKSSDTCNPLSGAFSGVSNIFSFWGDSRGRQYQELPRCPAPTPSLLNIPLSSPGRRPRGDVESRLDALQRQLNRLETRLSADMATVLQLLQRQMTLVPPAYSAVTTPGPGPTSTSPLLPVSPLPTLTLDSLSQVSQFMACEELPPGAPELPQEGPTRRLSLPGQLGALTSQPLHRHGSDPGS

This test addresses human ether-à-go-go-related gene (hERG) potassium channel (human, UniProt Q12809). Briefly: primary screen, population patch clamp on CHO cells stably expressing hERG; higher = less effect of the substance.
For the compound `CCOC(=O)COc1ccc(S(=O)(=O)Nc2ccc3c(c2)OCCO3)cc1`, the “hERG current change (%, negative = inhibition) at 10uM” value is on record as -3.24%.
To `Cc1ccc(NC(=O)/C=C\C(=O)NCC(=O)O)cc1` belongs 0.434%; to `O=C(CSc1nnc(Cn2nnc(-c3ccccc3)n2)n1-c1ccccc1)Nc1ccc(F)cc1`, 3.55%.
As to `COc1ccc(N(C(=O)c2ccco2)C(C(=O)NC2CCCC2)c2ccncc2)cc1OC` (centres unmarked), the “hERG current change (%, negative = inhibition) at 10uM” value was 5.24%.
As to `COc1ccc(NS(=O)(=O)c2cc(NC(=O)CC(=O)c3ccc([N+](=O)[O-])cc3)ccc2C)cc1`, the “hERG current change (%, negative = inhibition) at 10uM” value is given as 5.94%.
`CCOC(=O)c1nnn(-c2nonc2-c2ccccc2)c1C`: the “hERG current change (%, negative = inhibition) at 10uM” value was -25.2%.
To `CCC(=O)c1ccc(OCC(O)CNCc2ccc(F)cc2)cc1` (centres unmarked) belongs -52.2%; to `CC(C)C(=O)N1CCN(c2ccccc2NC(=O)c2cccc(Cl)c2)CC1`, -69.6%; to `N#Cc1nc(-c2cccc(Cl)c2)oc1N1CCC(C(N)=O)CC1`, 0.912%.
To `Cc1occc1-c1nnc(SCC(=O)Nc2ccccc2)n1C(C)c1ccccc1` (centres unmarked) belongs -37.6%; to `CCCS(=O)(=O)Nc1cccc(-c2cn3c(n2)SCC3)c1`, -14.1%; to `CCC(C)c1ccc(NC(=O)COc2c(F)c(F)c(C(F)(F)F)c(F)c2F)cc1` (centres unmarked), -57.4%.
For the compound `COC(=O)c1ccc(CN2CCCCC2)cc1`, the “hERG current change (%, negative = inhibition) at 10uM” value is 1.45%.
With `COC(=NC1CCCC1)C(O)c1c[nH]c2ccccc12` (centres unmarked), the “hERG current change (%, negative = inhibition) at 10uM” value is listed as -1.61%.
To `COc1ccccc1NC(=O)c1cc(C(=O)O)ccc1C(=O)O` belongs 20.4%; to `Cc1ccc(S(=O)(=O)N2CCN(C(=O)c3ccc(COc4ccccc4)o3)CC2)cc1`, -0.773%; to `N#C/C(=C/c1ccccc1)C(=O)OCC(=O)Nc1ccccc1[N+](=O)[O-]`, 8.46%.
To `S=C1CCC(c2ccc(Cl)cc2)=NN1c1ccccc1` belongs 4.79%; to `CCCc1[nH]nc2c1C(c1ccc(O)c(OC)c1)C(C#N)=C(N)O2` (centres unmarked), -31.9%; to `COc1cc(NC(=O)CS(=O)(=O)c2ccccc2)cc(OC)c1OC`, 11.3%.
To `CCc1cc(C(=O)N2CCN(c3ncc(C(F)(F)F)cc3Cl)CC2)sc1C` belongs -3.1%.
`Cc1oc(-c2ccccc2F)nc1CS(=O)(=O)CC(=O)NCc1ccco1`: the “hERG current change (%, negative = inhibition) at 10uM” value is given as -27.3%.
To `CCc1ccc(NS(=O)(=O)c2ccc3oc(=O)ccc3c2)cc1` belongs -1.91%; to `CNC(=S)N/N=C/c1cccc(OCc2ccccc2F)c1`, 18.3%.
With `COc1cc(C(=O)Nc2cc(C)cc(C)c2)c(-n2cnnn2)cc1OC`, the “hERG current change (%, negative = inhibition) at 10uM” value is 14.7%.
With `CC(C)n1ncc2c(C(=O)N3CCN(Cc4ccc(Br)s4)CC3)cc(C3CC3)nc21`, the “hERG current change (%, negative = inhibition) at 10uM” value was found to be -4.36%.
To `CCCNc1nc2c(c(=O)n(C)c(=O)n2C)n1Cc1ccc(F)cc1` belongs -12.8%; to `O=NNc1nc2ccccc2n1Cc1ccccc1`, -1.83%; to `FC(F)(F)c1cc(-c2ccc(Cl)cc2)nc(NCc2cccnc2)n1`, 3.07%.
On to `C=CCC(O)(CC=C)CNC(=O)c1ccc(OC)c(OC2CCN(C(C)=O)CC2)c1`, for which the “hERG current change (%, negative = inhibition) at 10uM” value was 14.9%.
With `COc1ccc(-c2c(C)nn3c(N4CCCCCC4)cc(C)nc23)cc1OC`, the “hERG current change (%, negative = inhibition) at 10uM” value is listed as 7.94%.
To `O=C(NC1CCN(Cc2ccc3ccccc3c2)CC1)c1ccccc1` belongs -66.3%; to `O=C(Cc1ccc(Cl)c(Cl)c1)OCC(=O)c1ccc[nH]1`, -24.9%; to `CN(C)Cc1nnnn1-c1cccc(-n2nnnc2CN(C)C)c1`, 12.3%.
Turning to `CS(=O)(=O)N(C(=O)NC(=O)NC1CCS(=O)(=O)C1)C1CCCCC1` (centres unmarked), the “hERG current change (%, negative = inhibition) at 10uM” value amounted to 4.13%.
To `COCCCNc1ccnc2c(Cl)cccc12` belongs -58.5%; to `O=C(CSc1nncn1-c1cccnc1)Nc1cccc([N+](=O)[O-])c1`, 4.83%.
To `O=C1COc2ccc(C(=O)COc3ccc([N+](=O)[O-])cc3)cc2N1` belongs 8.2%.
To `COc1ccc(CCn2c(-c3ccccc3)nc3c(c(=O)c4ccccc4n3C)c2=O)cc1` belongs 11.3%; to `Cc1cccc(N2CCN(CC(O)COCc3cccs3)CC2)c1C` (centres unmarked), -70.8%.
In the case of `CN1CCN(c2ccc(S(=O)(=O)N3CCCCC3)cc2NC(=O)Cc2c(F)cccc2Cl)CC1`, the “hERG current change (%, negative = inhibition) at 10uM” value was -21.8%.
In the case of `CN(C(=O)Cn1nnc(-c2ccc(F)cc2)n1)C1CCS(=O)(=O)C1` (centres unmarked), the “hERG current change (%, negative = inhibition) at 10uM” value is on record as -2.38%.
On to `C=CCc1cc(Cl)ccc1OCCNCCCOC.O=C(O)C(=O)O`, for which the “hERG current change (%, negative = inhibition) at 10uM” value turned out to be -37.9%.
To `CCc1ccc2oc(=O)cc(CN3CCN(CCO)CC3)c2c1` belongs -14.9%.
